Screen size: about 360,000 compounds; about 11,000 (3.1%) were called active. The list comes from a sample in which actives are over-represented; it also holds similar structures and randomly drawn compounds. A number with no mark means an inactive call. No stated cut-off is given here; in the data, active means activity change below about -30%; inactive means the rest.
On the % scale 0 is the no-effect control and ±100 the full control effect.

D(1A) dopamine receptor (Homo sapiens), sequence (P21728 whole entry, looked up): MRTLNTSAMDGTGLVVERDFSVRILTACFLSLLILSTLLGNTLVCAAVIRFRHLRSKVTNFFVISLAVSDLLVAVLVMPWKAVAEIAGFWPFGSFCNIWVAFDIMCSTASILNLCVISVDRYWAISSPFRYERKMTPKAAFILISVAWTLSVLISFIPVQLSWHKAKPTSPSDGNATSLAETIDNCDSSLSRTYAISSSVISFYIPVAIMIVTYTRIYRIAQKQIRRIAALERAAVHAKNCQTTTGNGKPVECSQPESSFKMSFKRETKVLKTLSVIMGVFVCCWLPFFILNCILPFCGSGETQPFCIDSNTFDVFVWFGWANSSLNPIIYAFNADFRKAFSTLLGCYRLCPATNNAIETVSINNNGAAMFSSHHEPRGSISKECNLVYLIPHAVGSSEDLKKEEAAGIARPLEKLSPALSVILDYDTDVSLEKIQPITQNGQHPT

In this assay the target is D(1A) dopamine receptor (Homo sapiens) (UniProt P21728). Nature of the assay: Antagonist of Human D 1 Dopamine Receptor: qHTS. To be noted: HEK293 TREx D1 cells, calcium flux, dopamine EC80; at 10 µM; hits give low values. An excerpt:
Dopamine receptors (DARs) are involved in the etiology and/or therapy of a number of neuropsychiatric and endocrine disorders. For instance, all receptor-based antiparkinsonian drugs work via stimulating the […] DAR subtype whereas all FDA-approved antipsychotic agents are antagonists of this receptor. […] There are three different types of allosteric modulators that we are seeking, two of which will stimulate or augment receptor signaling, allosteric agonists and potentiators, while the third, allosteric antagonists, will attenuate receptor signaling. The present primary screening assay measures compound antagonism after an EC80 addition of dopamine by tracking calcium flux in a […], inducible Hek293 Trex D1 cell line. NIH Chemical Genomics Center [NCGC] NIH Molecular Libraries Probe Centers Network [MLPCN] MLPCN Grant: NS064831-01 Assay Submitter (PI): David Sibley
Freshly passaged cells are plated in 1536 well black, clear bottom plates at a density of 4000 cells/well in 3 ul of complete media containing 1x tetracycline inducer. After an overnight incubation at 30 C in 5% CO2, cells are loaded with 2 ul of the no wash Calcium Assay Kit (ABD Bioquest) and incubated at room temperature for 30 to 90 minutes. Agonist read: A 10 cycle (1 second/cycle) baseline measurement is taken and then the FDSS online 1536 pintool delivers 23 nl of compound library (as well as dopamine controls) to the plate. The plate is measured for kinetically at 1 cycle/sec for 180 seconds. Following the 180 second read, 1 ul of an EC80 (negative modulation assay) is delivered by an onboard pipette head. Measurements are taken kinetically for an additional 180 seconds.
In the case of `Cn1cc(/C=C/c2nc3ccccc3c(=O)n2-c2ccccc2)c2ccccc21`, the activity change, negative = inhibition was 11%.
The value for `CC(=NC1CCN(Cc2ccccc2)CC1)c1c(O)n(C)c(=O)n(C)c1=O` was -0.272%.
Consider `CCc1ccc(OCC(=O)N2CCN(CC(=O)Nc3ccccc3Cl)CC2)cc1`, for which the activity change, negative = inhibition is -5.54%.
The value for `c1cncc(CNCCc2c[nH]c3ccccc23)c1` was -33.9% (active).
The value for `COc1ccc(-c2nc(CS(=O)CC(=O)N3CCC4(CC3)OCCO4)c(C)o2)cc1` (stereo not drawn) was -3.25%; that for `COc1ccccc1N=C1SCCCN1C` was -10.1%.
The value for `Cc1nn(-c2ccccc2)c(C)c1NC(=O)COC(=O)Cc1ccccc1` was -0.424%.
`CN(C)CC1CCCCC1=O` (stereo not drawn): the activity change, negative = inhibition is 9.1%.
Then `COc1ccc(C2NCc3ccc4c(c3-n3cccc32)OCO4)cc1OC` (stereo not drawn), with -8.31%.
The value for `O=C(CCNS(=O)(=O)c1ccccc1)Nc1ccc(Cl)cc1C(=O)c1ccccc1` was -6.99%.
Consider `CC(C)c1c(CN(C)C(C)Cc2ccccc2)n(C)n(-c2ccccc2)c1=O` (stereo not drawn), for which the activity change, negative = inhibition was -2.93%.
The value for `O=C(COC(=O)c1ccccc1)Nc1ccc(Cl)cc1C(=O)c1ccccc1` was -31.5% (active).
The value for `CC(Cc1ccccc1)NCCC(c1ccccc1)c1ccccc1` (stereo not drawn) was 15.9%.
The value for `Cn1c(O)c(C=Nc2ccc3c(c2)CCC3)c(=O)n(C)c1=O` was -5.53%.
In the case of `CC(C)n1c(=O)c(C=Nc2ccc(Br)cc2)c(O)n(Cc2ccco2)c1=O`, the activity change, negative = inhibition is 14%.
The value for `COC(=O)C1=C(c2ccc(F)cc2OCc2ccccc2)C[C@@H]2CC[C@H]1N2C(=O)NCc1ccc(C(C)(C)C)cc1` was -11.5%; that for `NCCc1ccc(S(=O)(=O)F)cc1` was -35.8% (active); that for `O=C(CCN1CCCCC1)NCC(=O)Nc1ccc(Br)cc1C(=O)c1ccccc1` was -20.3%.
The value for `CN1CCN(C(=S)SCC(=O)Nc2ccc(Cl)cc2C(=O)c2ccccc2)CC1` was -39.4% (active); that for `CN1CCc2cc3c(cc2[C@H]1[C@@H]1OC(=O)c2c1ccc1c2OCO1)OCO3` was -19.5%.
Then `CC(C)CN1CCN(Cc2ccccc2C(F)(F)F)CC1CCO` (stereo not drawn), with 0.591%; and `OC(Cn1c2ccccc2c2ccccc21)C[n+]1ccccc1` (stereo not drawn), with 13.9%; and `COC(=O)C1=C(c2cccc(OCc3ccccc3)c2)C[C@@H]2CC[C@H]1N2C(=O)NNCc1ccccc1`, with -14.3%.
On to `O=C(Nc1ccc(Cl)cc1C(=O)c1ccccc1)c1cc(Cl)cc(Cl)c1`, for which the activity change, negative = inhibition was 23.8%.
Regarding `CNC(=O)N(C)c1nnc(C(C)(C)C)s1`, the activity change, negative = inhibition is 9.77%.
The value for `COC(=O)C1=C(c2ccc(F)cc2F)C[C@@H]2CC[C@H]1N2C(=O)NC1CC1` was 25.8%.
The value for `CCN1CCN(c2ccc([N+](=O)[O-])cc2C#N)CC1` was 1.99%; that for `C=CCn1c(O)c(/C=N/N2CCOCC2)c(=O)[nH]c1=S` was 6.62%.
The value for `CC(C)(C)[C@]1(O)C[C@@H]2OC(=O)C[C@@]23C(=O)O[C@@H]2OC(=O)[C@H](O)[C@]213` was 0.221%.
As for `CN1CCN(C(=O)COc2ccc(C(C)(C)C)cc2Br)CC1`, the activity change, negative = inhibition was -15.7%.
For `CC(C)c1ccc(OCC(=O)N2CCCN(C)CC2)cc1`, the activity change, negative = inhibition is -12.3%.
Then `COC(=O)C1=C(c2ccccc2OCc2ccccc2)C[C@@H]2CC[C@H]1N2C(=O)NCc1ccc(OC)cc1`, with -30.4% (active).
`C/C(CCc1c[nH]c2ccccc12)=N\O`: the activity change, negative = inhibition was 1.61%.
Then `CCOP(=O)(OCC)C(NC(=O)NC)C(N)=O` (stereo not drawn), with 4.22%; and `Cc1ccc(-c2cc(C(=O)N3CCC4(CC3)OCCO4)no2)cc1`, with -7.04%.
Then `CNC(=O)O/N=C(\N)Cc1csc2ccccc12`, with -21.2%; and `Cn1c(O)c(C(=Nc2ccc(F)cc2)c2ccccc2)c(=O)n(C)c1=O`, with -33.5% (active).
The value for `Cc1ccc(NC(=O)N(Cc2ccc3c(c2)OCO3)C2CCN(Cc3ccccc3)CC2)cc1F` was 2.05%.
As for `COC(=O)C1=C(c2cccc(OCc3ccccc3)c2)C[C@@H]2CC[C@H]1N2C(=O)NCc1ccc(Br)cc1`, the activity change, negative = inhibition is -2.72%.
For `O=C(CCCn1c(=O)[nH]c2cc(Cl)ccc2c1=O)N1CCC2(CC1)OCCO2`, the activity change, negative = inhibition is -7.09%.
In the case of `CC(C)c1ccc(OCC(=O)N2CCN(C)CC2)c(Br)c1`, the activity change, negative = inhibition is -34.7% (active).
As for `COC(=O)C1=C(c2ccc(-c3ccccc3)c(F)c2)C[C@@H]2CC[C@H]1N2C(=O)NCc1ccc(F)cc1`, the activity change, negative = inhibition is -0.711%.
The value for `Cc1ccccc1NC(=O)COC(=O)c1cc(C)n(C2CC2)c1C` was 2.42%.

The record behind these values is PubChem BioAssay AID504652 (National Center for Advancing Translational Sciences (NCATS), 2011).
